{
  "source": "paper PMC11062922",
  "about": "(Nature Chemical Biology, 2023)",
  "set-up_in_all_cases": "species or system human, MV4-11 + K-562 + COLO205 + SK-N-BE2 + OVCAR-8",
  "key": {"CDK16": {"tested_on": "CDK16", "settings": "read-out: apparent Kd, compound concentrations: 100 nM and 1000 nM (sheet 'Samples'), n = 1"}, "CSNK1D": {"tested_on": "CSNK1D", "settings": "read-out: apparent Kd, compound concentrations: 100 nM and 1000 nM (sheet 'Samples'), n = 1"}, "MAPK10": {"tested_on": "MAPK10", "settings": "read-out: apparent Kd, compound concentrations: 100 nM and 1000 nM (sheet 'Samples'), n = 1"}, "MAPK9": {"tested_on": "MAPK9", "settings": "read-out: apparent Kd, compound concentrations: 100 nM and 1000 nM (sheet 'Samples'), n = 1"}, "PIP4K2C": {"tested_on": "PIP4K2C", "settings": "read-out: apparent Kd, n = 1"}, "PRKACA": {"tested_on": "PRKACA", "settings": "read-out: apparent Kd, n = 1"}, "PRKACB": {"tested_on": "PRKACB", "settings": "read-out: apparent Kd, n = 1"}, "ATM": {"tested_on": "ATM", "settings": "read-out: apparent Kd, n = 1"}, "CAMKK2": {"tested_on": "CAMKK2", "settings": "read-out: apparent Kd, n = 1"}, "STK16": {"tested_on": "STK16", "settings": "read-out: apparent Kd, compound concentrations: 100 nM and 1000 nM (sheet 'Samples'), n = 1"}, "AURKA": {"tested_on": "AURKA", "settings": "read-out: apparent Kd; compound concentrations: 100 nM and 1000 nM (sheet 'Samples'), CATDS: 7.5652675544933198E-2; n = 1"}, "TNK1": {"tested_on": "TNK1", "settings": "read-out: apparent Kd, n = 1"}, "BCR": {"tested_on": "BCR", "settings": "read-out: apparent Kd; compound concentrations:100 nM and 1000 nM (sheet 'Samples'); n = 1"}, "CHEK1": {"tested_on": "CHEK1", "settings": "read-out: apparent Kd; compound concentrations:100 nM and 1000 nM (sheet 'Samples'); n = 1"}, "EPHA4": {"tested_on": "EPHA4", "settings": "read-out: apparent Kd; compound concentrations:100 nM and 1000 nM (sheet 'Samples'); n = 1"}, "EPHA5": {"tested_on": "EPHA5", "settings": "read-out: apparent Kd; compound concentrations:100 nM and 1000 nM (sheet 'Samples'); n = 1"}, "PRKAG2": {"tested_on": "PRKAG2", "settings": "read-out: apparent Kd; compound concentrations:100 nM and 1000 nM (sheet 'Samples'); n = 1"}, "MARK3": {"tested_on": "MARK3", "settings": "read-out: apparent Kd, n = 1"}, "RPS6KA4": {"tested_on": "RPS6KA4", "settings": "read-out: apparent Kd; compound concentrations: 100 nM and 1000 nM (sheet 'Samples'), CATDS: 3.0047903909945699E-2; n = 1"}, "[1]": {"settings": "compound concentrations:100 nM and 1000 nM (sheet 'Samples')"}},
  "note": "Where two headings read alike, the source gives them in different places.",
  "data": [
    {"smiles": "c1cnn2ncc(-c3ccnc(Nc4ccc5c(c4)OCCO5)n3)c2c1", "note": "[GW806290X]", "values": [
      {"measurement": "potency estimated from few doses", "setting": "CDK16; CATDS: 2.45493373786023E-2", "result": 989, "unit": "nM"},
      {"measurement": "potency estimated from few doses", "setting": "CSNK1D; CATDS: 2.68711493268559E-2", "result": 761, "unit": "nM"},
      {"measurement": "potency estimated from few doses", "setting": "MAPK10; CATDS: 2.29064571505532E-2", "result": 1230, "unit": "nM"},
      {"measurement": "potency estimated from few doses", "setting": "MAPK9; CATDS: 2.34417692705663E-2", "result": 1140, "unit": "nM"},
      {"measurement": "potency estimated from few doses", "setting": "PIP4K2C; compound concentrations: 100 nM and 1000 nM (sheet 'Samples'), CATDS: 7.0230989511161995E-2", "result": 96.8, "unit": "nM"}
    ]},
    {"smiles": "NCC(NC(=O)c1cc(-c2cn[nH]c2)c(-c2ccnc3[nH]ccc23)s1)c1ccccc1.NCC(NC(=O)c1cc(-c2cn[nH]c2)c(-c2ccnc3[nH]ccc23)s1)c1ccccc1.O=C(O)C(F)(F)F.O=C(O)C(F)(F)F", "note": "(centres unmarked) [GSK1325775A]", "values": [
      {"measurement": "potency estimated from few doses", "setting": "CSNK1D; CATDS: 2.89439417277669E-2", "result": 2450, "unit": "nM"},
      {"measurement": "potency estimated from few doses", "setting": "PRKACA; compound concentrations: 100 nM and 1000 nM (sheet 'Samples'), CATDS: 4.90722253933666E-2", "result": 503, "unit": "nM"},
      {"measurement": "potency estimated from few doses", "setting": "PRKACB; compound concentrations: 100 nM and 1000 nM (sheet 'Samples'), CATDS: 4.09510310832654E-2", "result": 782, "unit": "nM"}
    ]},
    {"smiles": "Cc1cc(-c2ccnc(Nc3cccc(C#N)c3)n2)cc(C)c1O", "note": "[GSK1440913A]", "values": [
      {"measurement": "potency estimated from few doses", "setting": "MAPK10; CATDS: 8.7033733779345604E-2", "result": 990, "unit": "nM"},
      {"measurement": "potency estimated from few doses", "setting": "PIP4K2C; compound concentrations: 100 nM and 1000 nM (sheet 'Samples'), CATDS: 0.18719100340522599", "result": 168, "unit": "nM"}
    ]},
    {"smiles": "CCN(CC)Cc1ccc(Nc2nccc(-c3cnn4ncccc34)n2)cc1", "note": "[GW780056X]", "values": [
      {"measurement": "potency estimated from few doses", "setting": "CDK16; CATDS: 4.3242463436831802E-2", "result": 196, "unit": "nM"},
      {"measurement": "potency estimated from few doses", "setting": "CSNK1D; CATDS: 9.4015783065552402E-2", "result": 47.8, "unit": "nM"},
      {"measurement": "potency estimated from few doses", "setting": "MAPK10; CATDS: 3.1976328377255003E-2", "result": 371, "unit": "nM"}
    ]},
    {"smiles": "COc1cc(Nc2nccc(-c3cnn4ncccc34)n2)cc(OC)c1", "note": "[GW801372X]", "values": [
      {"measurement": "potency estimated from few doses", "setting": "ATM; compound concentrations: 100 nM and 1000 nM (sheet 'Samples'), CATDS: 3.2681942140962102E-2", "result": 274, "unit": "nM"},
      {"measurement": "potency estimated from few doses", "setting": "CAMKK2; compound concentrations: 100 nM and 1000 nM (sheet 'Samples'), CATDS: 1.8078594286366201E-2", "result": 1750, "unit": "nM"},
      {"measurement": "potency estimated from few doses", "setting": "CDK16; CATDS: 1.6995450779384601E-2", "result": 2320, "unit": "nM"},
      {"measurement": "potency estimated from few doses", "setting": "CSNK1D; CATDS: 1.8156615660070499E-2", "result": 1710, "unit": "nM"},
      {"measurement": "potency estimated from few doses", "setting": "MAPK10; CATDS: 2.5530057385415701E-2", "result": 532, "unit": "nM"},
      {"measurement": "potency estimated from few doses", "setting": "MAPK9; CATDS: 1.8501615721313099E-2", "result": 1580, "unit": "nM"},
      {"measurement": "potency estimated from few doses", "setting": "PIP4K2C; compound concentrations: 100 nM and 1000 nM (sheet 'Samples'), CATDS: 2.38914066508359E-2", "result": 648, "unit": "nM"},
      {"measurement": "potency estimated from few doses", "setting": "STK16; CATDS: 1.87533606847229E-2", "result": 1500, "unit": "nM"}
    ]},
    {"smiles": "CN(c1ccc(NC(=O)NCCN2CCOCC2)cc1)c1ccnc(Nc2ccc(CS(C)(=O)=O)cc2)n1.Cl", "note": "[GW830365A]", "values": [
      {"measurement": "potency estimated from few doses", "setting": "AURKA", "result": 444, "unit": "nM"},
      {"measurement": "potency estimated from few doses", "setting": "TNK1; compound concentrations: 100 nM and 1000 nM (sheet 'Samples'), CATDS: 5.9117233589801498E-2", "result": 792, "unit": "nM"}
    ]},
    {"smiles": "Cl.Cl.NC(CNC(=O)c1cc(Br)c(-c2ccnc3[nH]ccc23)s1)c1ccccc1.NC(CNC(=O)c1cc(Br)c(-c2ccnc3[nH]ccc23)s1)c1ccccc1", "note": "(centres unmarked) [GSK1322949A]", "values": [
      {"measurement": "potency estimated from few doses", "setting": "PRKACA; compound concentrations: 100 nM and 1000 nM (sheet 'Samples'), CATDS: 2.91010350116075E-2", "result": 1300, "unit": "nM"}
    ]},
    {"smiles": "CNCc1ccc(-c2cc(-c3nc(-c4ccc(S(=O)(=O)C(C)C)cc4)cnc3N)on2)cc1", "note": "[VE-822]", "values": [
      {"measurement": "potency estimated from few doses", "setting": "ATM; [1]", "result": 13.5, "unit": "nM"},
      {"measurement": "potency estimated from few doses", "setting": "PIP4K2C; [1]", "result": 186, "unit": "nM"}
    ]},
    {"smiles": "CS(=O)(=O)Nc1ccc(-c2ccnc3[nH]ccc23)cc1", "note": "[GSK993273A]", "values": [
      {"measurement": "potency estimated from few doses", "setting": "PIP4K2C; [1]", "result": 482, "unit": "nM"}
    ]},
    {"smiles": "CC(=O)N[C@@H](Cc1ccc(OP(=O)(O)O)cc1)C(=O)N[C@H]1CCC(=O)N2CCC[C@@H](C(=O)NCc3ccc(Cl)cc3)N2C1=O", "note": "[RO0325308-000]", "values": [
      {"measurement": "potency estimated from few doses", "setting": "BCR", "result": 604, "unit": "nM"},
      {"measurement": "potency estimated from few doses", "setting": "CAMKK2; [1]", "result": 1320, "unit": "nM"},
      {"measurement": "potency estimated from few doses", "setting": "CHEK1", "result": 1950, "unit": "nM"},
      {"measurement": "potency estimated from few doses", "setting": "EPHA4", "result": 843, "unit": "nM"},
      {"measurement": "potency estimated from few doses", "setting": "EPHA5", "result": 770, "unit": "nM"},
      {"measurement": "potency estimated from few doses", "setting": "PIP4K2C; [1]", "result": 1270, "unit": "nM"},
      {"measurement": "potency estimated from few doses", "setting": "PRKAG2", "result": 570, "unit": "nM"},
      {"measurement": "potency estimated from few doses", "setting": "TNK1; [1]", "result": 468, "unit": "nM"}
    ]},
    {"smiles": "CNCC#Cc1c(F)ccc2c1/C(=C/c1[nH]ccc1OC)C(=O)N2.Cl", "note": "[RO0281601-001]", "values": [
      {"measurement": "potency estimated from few doses", "setting": "CDK16; CATDS: 5.4243920353091599E-2", "result": 173, "unit": "nM"},
      {"measurement": "potency estimated from few doses", "setting": "MAPK9; CATDS: 2.4377657095079101E-2", "result": 1310, "unit": "nM"},
      {"measurement": "potency estimated from few doses", "setting": "MARK3; compound concentrations: 100 nM and 1000 nM (sheet 'Samples'), CATDS: 2.1082964771659999E-2", "result": 2280, "unit": "nM"},
      {"measurement": "potency estimated from few doses", "setting": "RPS6KA4", "result": 696, "unit": "nM"},
      {"measurement": "potency estimated from few doses", "setting": "STK16; CATDS: 2.5135483463970699E-2", "result": 1180, "unit": "nM"}
    ]},
    {"smiles": "CCn1c(-c2nonc2N)nc2c(C#CC(C)(C)O)nc(O[C@@H](CN)c3ccccc3)cc21.O=C(O)C(F)(F)F", "note": "[GSK1007102B]", "values": [
      {"measurement": "potency estimated from few doses", "setting": "MARK3; [1]", "result": 163, "unit": "nM"},
      {"measurement": "potency estimated from few doses", "setting": "PRKACA; [1]", "result": 37.5, "unit": "nM"},
      {"measurement": "potency estimated from few doses", "setting": "PRKACB; [1]", "result": 41.1, "unit": "nM"},
      {"measurement": "potency estimated from few doses", "setting": "PRKAG2", "result": 121, "unit": "nM"}
    ]},
    {"smiles": "c1ccc(-c2n[nH]cc2Nc2ccnc3ccccc23)nc1", "note": "[GW694077X]", "values": [
      {"measurement": "potency estimated from few doses", "setting": "CSNK1D; CATDS: 2.5323353021981399E-2", "result": 1390, "unit": "nM"},
      {"measurement": "potency estimated from few doses", "setting": "MAPK9; CATDS: 2.3391396830632599E-2", "result": 1900, "unit": "nM"}
    ]},
    {"smiles": "COc1cc(Nc2nccc(N3CCC(NC(=O)c4cccc(NC(C)=O)c4)C3)n2)cc(OC)c1OC", "note": "(centres unmarked) [GSK1379754A]", "values": [
      {"measurement": "potency estimated from few doses", "setting": "PIP4K2C; compound concentrations: 100 nM and 1000 nM (sheet 'Samples'), CATDS: 7.8975813686716995E-2", "result": 2090, "unit": "nM"}
    ]}
  ]
}
